In all, about 340,000 compounds went through this assay and about 1,400 (0.41%) were called active. Shown is part of a subset that was picked to be rich in actives. A number with no mark means an inactive call.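 Rule for the calls: active = response above a set limit, near 3 SD of response in nonfluorescent compounds (cut at about 42% in these data); inactive = the rest.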
The compounds below were run against Beta-2 adrenergic receptor (Homo sapiens) (UniProt P07550) (assay: agonist-induced loss of surface beta2AR – cell-based, FAP fluorogen, flow cytometry, primary screen (AID 504454)). Conditions: Am2.2-beta2AR cells, FAP receptor internalization, active compounds read high, concentration not given here.
Chain of Beta-2 adrenergic receptor (Homo sapiens) (P07550 whole entry, looked up): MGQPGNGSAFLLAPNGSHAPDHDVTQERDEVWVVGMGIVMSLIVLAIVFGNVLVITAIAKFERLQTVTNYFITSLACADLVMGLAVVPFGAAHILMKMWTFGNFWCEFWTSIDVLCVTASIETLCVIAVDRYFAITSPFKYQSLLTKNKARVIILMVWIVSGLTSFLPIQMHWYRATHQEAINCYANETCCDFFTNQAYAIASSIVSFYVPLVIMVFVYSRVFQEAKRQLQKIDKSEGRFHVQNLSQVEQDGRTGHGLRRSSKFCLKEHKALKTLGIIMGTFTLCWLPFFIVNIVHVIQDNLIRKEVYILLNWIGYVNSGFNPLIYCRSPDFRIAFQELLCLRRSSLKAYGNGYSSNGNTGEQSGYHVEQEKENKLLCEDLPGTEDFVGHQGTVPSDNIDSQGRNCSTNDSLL

| SMILES | response |
| --- | --- |
| CC(C)(CSc1nncn1/N=C/c1ccco1)NS(=O)(=O)c1ccc(Cl)cc1 | 45.9% (active) |
| CCC(CC)NC(=O)/C=C/c1cccc([N+](=O)[O-])c1 | -1.38% |
| Cc1ccc2[nH]c(=O)c(CN(C)S(=O)(=O)c3cccc4nonc34)cc2c1 | -5.68% |
| CSc1ccc(CNC(=O)c2ccc(NC(=O)C3=CSCCO3)cc2)cc1 | 98.2% (active) |
| Cc1ccc(N2C(=O)CC(N3CCSCC3)C2=O)c(C)c1 (centres undefined) | -0.71% |
| C#CCOCCOCCOCCNc1nc(N2CCN(C(=O)Cn3cc(CCO)nn3)CC2)nc(N2CCN(C(=O)[C@H](CCCCN)n3cc(CCCC)nn3)CC2)n1 | 0.16% |
| C#CCOCCOCCOCCNc1nc(N2CCN(C(=O)[C@H](CCCN=C(N)N)n3cc(C(N)[C@@H](C)CC)nn3)CC2)nc(N2CCN(C(=O)[C@H](CO)n3cc([C@@H](N)C(C)C)nn3)CC2)n1 (some centres undefined) | -10.2% |
| CCN(CC)Cc1csc2ccc(Br)cc12 | 5.63% |
| O=S(=O)(Nc1ccc2[nH]ncc2c1)c1ccccc1Cl | 60.7% (active) |
| NC[C@H](Cc1ccccc1)NCCc1cc(C(F)(F)F)cc(C(F)(F)F)c1 | 19% |
| CCCn1c(C)cc(/C=C(\C#N)C(=O)OCC(=O)Nc2cc(OC)c(OC)c(OC)c2)c1C | -0.22% |
| Cc1ccc(S(=O)(=O)NCCc2nnc3ccc(SCc4cccnc4)nn23)cc1 | -8.28% |
| O=C(CNC(=O)c1ccccc1F)OCC(=O)c1c[nH]c2ccccc12 | 10.7% |
| CC1=C(C)CC(C(=O)NNC(=O)c2csc3c2CCC(C(C)(C)C)C3)C(C(=O)O)C1 (centres undefined) | 61% (active) |
| Cc1nnc(SCC(=O)N/N=C/c2cn(-c3ccccc3)nc2-c2ccc(F)cc2)n1-c1ccccc1 | 54.1% (active) |
| CCOC(=O)c1ccc(NC(=O)Cn2cnc3cc(C)c(C)cc32)cc1 | 9.03% |
| CC(=O)Nc1ccc(S(=O)(=O)N2CCN(CCCOc3cc(C)ccc3C)CC2)cc1 | 3.77% |
| COc1ccc(CCNC(=O)C2CCN(c3nn4c(=O)cc(C)nc4s3)CC2)cc1OC | 2.26% |
| O=C(O)c1cc(S(=O)(=O)Nc2ccc3cn[nH]c3c2)ccc1Br | 7.91% |
| CCOCCCNC(=O)c1c[nH]c2cc(C)ccc2c1=O | -5.06% |

| SMILES | response |
| --- | --- |
| CC1Cc2ccccc2N1C(=O)Cn1cnc2ccccc2c1=O (centres undefined) | 6.28% |
| Cc1nnc(SCC(=O)N2c3ccccc3C(C)(c3ccc(Cl)cc3)CC2(C)C)s1 (centres undefined) | 5.93% |
| CC(C)CC(=O)NC(=S)NNC(=O)c1cccc([N+](=O)[O-])c1 | -4.1% |
| CC1=C(C)CC(C(=O)NNC(=O)c2ccccc2O)C(C(=O)O)C1 (centres undefined) | -13% |
| O=C(Nc1cccnc1)c1ccc(Cl)cc1[N+](=O)[O-] | 0.76% |
| Cc1c(/C=N/N2C(=O)C3C4C=CC(C4)C3C2=O)c2ccccc2n1C (centres undefined) | -4.99% |
| CCn1c(SCC(=O)NC2CC2)nnc1-c1ccccn1 | -5.81% |
| COc1cc(O)c2c(=O)c3c(O)c(O)ccc3oc2c1OC | 27.1% |
| CCOC(=O)c1ccc(NC(=O)Cn2nnc(-c3ccc(C)cc3)n2)cc1 | 91.8% (active) |
| CN/C(=C\[N+](=O)[O-])NCCSCc1csc(CN(C)C)n1 | -4.88% |
| CCOC(=O)c1c(-c2ccccc2)oc2ccc(OCC(=O)NN)cc12 | 27.5% |
| COC(=O)c1ccc(Sc2ccc(F)cc2)c(N)c1 | -3.98% |
| O=c1[nH]c(=S)[nH]c(O)c1/C=C1\C=Nc2ccccc21 | 57.7% (active) |
| O=C(/C=C/c1ccco1)NC(=S)Nc1ccccc1Br | 12.9% |
| CCc1c(SCCC(=O)O)nc2ccccc2c1C | -4.7% |
| NC(N)=Nc1nc(-c2ccccc2)c2cc(Cl)ccc2n1 | 8.97% |
| S=c1[nH]nc(Nc2ccccc2)s1 | 16.4% |
| CCOc1cc(/C=C2/N=C(c3ccc(C(C)(C)C)cc3)OC2=O)cc(Cl)c1OS(C)(=O)=O | -2.17% |
| CC(NC(=O)c1ccccc1)C(=O)Nc1ccccc1 (centres undefined) | -0.42% |
| O=S(=O)(Cc1cc(Sc2ccccc2)nc(-c2ccccc2)n1)c1ccccc1 | 7.22% |

| SMILES | response |
| --- | --- |
| Cc1cnc(C)c(N2CCN(C(=O)C3CCC(=O)N(CCc4cccc(F)c4)C3)CC2)n1 (centres undefined) | -4.11% |
| CC(C)(C)OC(=O)N1CCC(NC(=O)c2[nH]cnc2C(=O)N[C@@H](Cc2ccccc2)C(=O)OCc2ccccc2)CC1 | 78.6% (active) |
| O=C(Nc1ccccc1Cl)/C(Cl)=C(\Cl)S(=O)c1ccccc1 (centres undefined) | 56.9% (active) |
| CCN1CCC(=NNC(=O)c2ccc(C)c([N+](=O)[O-])c2)CC1 | 2.52% |
| Cc1ccc(-c2nnc(SCC(=O)N/N=C/c3cccs3)n2-c2ccc(C)cc2)cc1 | -11.9% |
| COC(=O)c1ccc(C23CC4(C2)[C@H](CN(Cc2cccnc2)[C@@H]4c2ccccc2)C3c2ccc(Cl)nc2)cc1 (some centres undefined) | 5.54% |
| CC[n+]1cc(C)ccc1/C=C/c1ccc(N(C)C)cc1 | -468% |
| CCCOc1ccc(/C=N/NC(=O)C2CC2)c(OCCC)c1 | -16.2% |
| CC(=O)Nc1ccc(NC(=O)C(C)OC(=O)c2ccccc2C(=O)c2ccc(Cl)c([N+](=O)[O-])c2)cc1 (centres undefined) | 20.8% |
| O=S(=O)(NCCSc1ccccn1)c1ccc(Cl)cc1 | -2.74% |
| COc1ccc(CCC(=O)c2ccc(OC)cc2)cc1 | -1.6% |
| C#CCN1CC(C)/C(=N/O)CC1C (centres undefined) | -6.18% |
| CCCNC(=O)N1CCC(c2ccc3c(c2)OCO3)CC1 | 6.03% |
| COCc1cc(C)nc2sc(C(=O)NC3CCCCC3)c(N)c12 | -21.3% |
| COc1ccc(NC(=O)CN(C)C(=O)c2cccc(S(=O)(=O)N3CCN(c4ccccc4)CC3)c2)cc1 | 6.13% |
| c1ccc(CC2CCN(c3nc4ccccc4n4cnnc34)CC2)cc1 | 68% (active) |
| C#CCOCCOCCOCCNc1nc(N2CCN(C(=O)CCCCCCCCCCNC(=O)[C@H](CCCCN)n3cc(C)nn3)CC2)nc(N2CCN(C(=O)CCCCCCCCCCNC(=O)[C@H](CO)n3cc(CCCSC)nn3)CC2)n1 | 77% (active) |
| COc1cc2c(cc1OC)C(/C=C/c1ccco1)=NCC2 | -9.05% |
| Cc1ccc(S(=O)(=O)N(CC(=O)NN=C2CCN(C)CC2)c2ccc(F)cc2)cc1 | -3.48% |

Reference: PubChem BioAssay AID504454 (NMMLSC, 2011)
